Test results published in PubChem BioAssay AID1159580 (chemical genetic matrix, 2015).
Out of some 5,500 compounds screened, about 2,000 (36%) were called active. Inconclusive results (about 18%) are left out. Rule as the data show it: active = normalized growth mostly below about 0.91 (no sharp cut-off); inconclusive = no clear call, values can overlap the other calls; inactive = mostly above about 0.92. Some of the results follow.

Test: chemical genetic growth profiling, strain panel (AID 1159580);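 also: tested at 20 µM; growth read once vehicle control cultures reached saturation at 30 °C; 1 = growth at the plate median or of vehicle wells; lower values mean less growth of the strain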
Settings: S. cerevisiae deletion strains, growth OD

Measured: normalized growth

COc1ccc(CNC(=O)/C=C/c2ccc3[nH]cc(CCN(C)C)c3c2)cc1
inactive: locus YAL040C, strain CLN3, stronger effect = lower value 1.1 | locus YCL061C, strain MRC1 (second series), stronger effect = lower value 0.991 | locus YER002W, strain NOP16, stronger effect = lower value 0.997 | locus YGR078C, strain PAC10, stronger effect = lower value 0.987 | locus YMR263W, strain SAP30, stronger effect = lower value 0.98 | locus YNL153C, strain GIM3, stronger effect = lower value 0.985 | locus YNL175C, strain NOP13, stronger effect = lower value 1.01 | locus YNL197C, strain WHI3, stronger effect = lower value 1 | locus YNL224C, strain SQS1, stronger effect = lower value 0.986 | locus YOR083W, strain WHI5 (second series), stronger effect = lower value 1.01

COC(=O)CC1C(C)(C(=O)c2ccoc2)CC2OCC34C(CC(=O)OC)C5(C)CC36OC3(C)OC1(C(OC(C)=O)C6(OC(C)=O)C5OC(=O)C(C)C)C24O3 (configuration not stated)
inactive: locus YAL021C, strain ccr4, stronger effect = lower value 0.995 | locus YAL026C, strain drs2, stronger effect = lower value 0.967 | locus YAL030W, strain snc1, stronger effect = lower value 0.975 | locus YBL061C, strain skt5, stronger effect = lower value 0.978 | locus YBR009C, strain hhf1, stronger effect = lower value 0.949 | locus YBR023C, strain chs3, stronger effect = lower value 0.987 | locus YBR171W, strain sec66, stronger effect = lower value 0.981 | locus YBR231C, strain swc5, stronger effect = lower value 0.993 | locus YBR279W, strain paf1, stronger effect = lower value 0.996 | locus YCL011C, strain gbp2, stronger effect = lower value 0.972 | locus YCL016C, strain dcc1, stronger effect = lower value 0.99 | locus YCL061C, strain MRC1, stronger effect = lower value 0.995 | locus YCL069W, strain vba3, stronger effect = lower value 0.979 | locus YCR088W, strain abp1, stronger effect = lower value 0.983 | locus YDL005C, strain med2, stronger effect = lower value 0.97 | locus YDL040C, strain nat1, stronger effect = lower value 0.986 | locus YDR001C, strain nth1, stronger effect = lower value 0.986 | locus YDR069C, strain doa4, stronger effect = lower value 0.99 | locus YDR137W, strain rgp1, stronger effect = lower value 0.975 | locus YDR159W, strain sac3, stronger effect = lower value 0.968 | locus YDR195W, strain ref2 0.944 | locus YDR297W, strain sur2, stronger effect = lower value 0.978 | locus YDR334W, strain swr1, stronger effect = lower value 0.969 | locus YDR335W, strain msn5, stronger effect = lower value 0.987 | locus YDR392W, strain spt3, stronger effect = lower value 0.911 | locus YEL003W, strain gim4, stronger effect = lower value 0.971 | locus YEL037C, strain rad23, stronger effect = lower value 0.967 | locus YEL061C, strain CIN8 (second series), stronger effect = lower value 0.975 | locus YER015W, strain faa2, stronger effect = lower value 0.987 | locus YER016W, strain bim1, stronger effect = lower value 0.98 | locus YER111C, strain swi4, stronger effect = lower value 0.959 | locus YER155C, strain BEM2 (second series), stronger effect = lower value 1.01 | locus YFR010W, strain ubp6, stronger effect = lower value 0.978 | locus YGL167C, strain pmr1, stronger effect = lower value 0.959 | locus YGL173C, strain kem1, stronger effect = lower value 0.97 | locus YGL227W, strain vid30, stronger effect = lower value 0.97 | locus YGL240W, strain doc1, stronger effect = lower value 0.988 | locus YGL253W, strain hxk2, stronger effect = lower value 0.966 | locus YHR013C, strain ard1, stronger effect = lower value 0.952 | locus YHR027C, strain rpn1, stronger effect = lower value 0.985 | locus YHR142W, strain chs7, stronger effect = lower value 0.994 | locus YJL092W, strain hpr5, stronger effect = lower value 0.987 | locus YJL095W, strain BCK1 (second series), stronger effect = lower value 0.993 | locus YJL115W, strain asf1, stronger effect = lower value 0.988 | locus YJL129C, strain trk1, stronger effect = lower value 0.975 | locus YJL154C, strain vps35, stronger effect = lower value 0.984 | locus YJL164C, strain tpk1, stronger effect = lower value 1 | locus YJL166W, strain qcr8, stronger effect = lower value 0.996 | locus YJL187C, strain SWE1, stronger effect = lower value 0.984 | locus YKL160W, strain elf1, stronger effect = lower value 1.01 | locus YKR026C, strain gcn3, stronger effect = lower value 0.976 | locus YKR091W, strain srl3, stronger effect = lower value 0.96 | locus YLL001W, strain dnm1, stronger effect = lower value 1.01 | locus YLL026W, stronger effect = lower value 0.993 | locus YLL041C, strain sdh2, stronger effect = lower value 0.996 | locus YLR027C, strain aat2, stronger effect = lower value 0.982 | locus YLR221C, strain rsa3, stronger effect = lower value 0.999 | locus YLR258W, strain gsy2, stronger effect = lower value 0.964 | locus YLR262C, strain YPT6 (second series), stronger effect = lower value 0.983 | locus YLR320W, strain mms22, stronger effect = lower value 0.993 | locus YLR342W, strain FKS1, stronger effect = lower value 0.963 | locus YLR357W, strain rsc2, stronger effect = lower value 1.02 | locus YLR370C, strain arc18, stronger effect = lower value 0.981 | locus YLR384C, strain iki3, stronger effect = lower value 0.97 | locus YML120C, strain ndi1, stronger effect = lower value 0.987 | locus YMR058W, strain fet3, stronger effect = lower value 0.975 | locus YMR125W, strain sto1, stronger effect = lower value 0.995 | locus YMR129W, stronger effect = lower value 0.966 | locus YMR205C, strain PFK2, stronger effect = lower value 0.957 | locus YMR231W, strain pep5, stronger effect = lower value 0.977 | locus YNL071W, strain lat1, stronger effect = lower value 0.982 | locus YNL209W, strain ssb2, stronger effect = lower value 0.988 | locus YNL248C, strain rpa49, stronger effect = lower value 1.02 | locus YNL322C, strain KRE1 (second series), stronger effect = lower value 0.969 | locus YNR049C, strain mso1, stronger effect = lower value 0.973 | locus YOR001W, strain rrp6, stronger effect = lower value 1.04 | locus YOR070C, strain gyp1, stronger effect = lower value 1.03 | locus YOR080W, strain dia2, stronger effect = lower value 0.982 | locus YOR083W, strain WHI5, stronger effect = lower value 1.01 | locus YOR106W, strain vam3, stronger effect = lower value 0.991 | locus YOR265W, strain rbl2, stronger effect = lower value 0.992 | locus YOR270C, strain vph1, stronger effect = lower value 0.856 | locus YOR290C, strain snf2, stronger effect = lower value 0.895 | locus YPL051W, strain arl3, stronger effect = lower value 0.993 | locus YPL078C, strain atp4, stronger effect = lower value 0.99 | locus YPL106C, strain sse1, stronger effect = lower value 0.985 | locus YPL240C, strain hsp82, stronger effect = lower value 0.947
